The record followed here is PubChem BioAssay (NCATS).

The target in test [1] is Rap guanine nucleotide exchange factor 3 (Homo sapiens) (UniProt O95398). The test is described as follows: Confirmatory qHTS for antagonist of cAMP-regulated guanine nucleotide exchange factor 3 (EPAC1) (AID 1645880). Further: nearly all actives have a fitted effect of over 55% in size. Further: potency means the concentration at half of the fitted maximal effect. The essentials: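 Released BODIPY-GDP fluoresces less than Rap1-bound BODIPY-GDP; the signal is followed at 480/540 nm at 5-min intervals over 30 min, after 5 min at room temperature. Reactions contain 100 nM EPAC1, 250 nM RAP1B-BODIPY-GDP and 50 uM GDP; results are normalized to ATA and DMSO.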
Chain of Rap guanine nucleotide exchange factor 3 (Homo sapiens) (O95398 whole entry, looked up): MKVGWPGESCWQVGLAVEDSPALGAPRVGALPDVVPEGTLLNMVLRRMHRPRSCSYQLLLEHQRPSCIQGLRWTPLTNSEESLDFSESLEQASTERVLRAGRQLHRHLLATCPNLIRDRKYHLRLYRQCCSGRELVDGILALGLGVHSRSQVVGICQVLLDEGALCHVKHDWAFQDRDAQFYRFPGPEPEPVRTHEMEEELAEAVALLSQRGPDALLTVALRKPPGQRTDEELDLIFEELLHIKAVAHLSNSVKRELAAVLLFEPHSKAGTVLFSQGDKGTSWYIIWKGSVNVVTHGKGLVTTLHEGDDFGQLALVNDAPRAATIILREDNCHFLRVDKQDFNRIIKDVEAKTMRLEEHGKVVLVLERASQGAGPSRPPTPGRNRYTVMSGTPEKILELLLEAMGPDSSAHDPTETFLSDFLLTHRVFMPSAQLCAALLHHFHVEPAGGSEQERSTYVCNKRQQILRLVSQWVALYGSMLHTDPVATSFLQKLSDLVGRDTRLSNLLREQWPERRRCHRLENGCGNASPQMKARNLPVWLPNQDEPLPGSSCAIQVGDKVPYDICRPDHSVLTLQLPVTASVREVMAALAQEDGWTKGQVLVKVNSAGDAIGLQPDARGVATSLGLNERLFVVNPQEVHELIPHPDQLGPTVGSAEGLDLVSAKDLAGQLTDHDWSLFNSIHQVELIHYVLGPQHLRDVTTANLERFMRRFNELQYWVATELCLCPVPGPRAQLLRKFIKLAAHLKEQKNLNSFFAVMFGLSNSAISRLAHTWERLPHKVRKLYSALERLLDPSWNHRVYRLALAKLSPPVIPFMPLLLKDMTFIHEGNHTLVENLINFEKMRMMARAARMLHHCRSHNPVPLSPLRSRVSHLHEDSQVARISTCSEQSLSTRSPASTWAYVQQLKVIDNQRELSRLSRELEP

The target is the same in test [2]. The test is described as follows: Confirmatory qHTS for agonist of cAMP-regulated guanine nucleotide exchange factor 3 (EPAC1) (AID 1645881).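 Further: EPAC1 catalysed release of BODIPY-GDP from Rap1B seen as fluorescence loss; 100% = effect of cAMP agonist control; nearly all actives have a fitted effect of over 75% in size.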
Test [3] deals with Rap guanine nucleotide exchange factor 4 (Homo sapiens) (UniProt Q8WZA2). The test is described as follows: Confirmatory qHTS for agonist of cAMP-regulated guanine nucleotide exchange factor 4 (EPAC2) (AID 1645884).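 Further: nucleotide exchange releases bodipy-GDP from Rap1 and this lowers its fluorescence; on the % scale 0 is the no-effect control and ±100 the full control effect; nearly all actives have a fitted effect of over 65% in size.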
Chain of Rap guanine nucleotide exchange factor 4 (Homo sapiens) (Q8WZA2 whole entry, looked up): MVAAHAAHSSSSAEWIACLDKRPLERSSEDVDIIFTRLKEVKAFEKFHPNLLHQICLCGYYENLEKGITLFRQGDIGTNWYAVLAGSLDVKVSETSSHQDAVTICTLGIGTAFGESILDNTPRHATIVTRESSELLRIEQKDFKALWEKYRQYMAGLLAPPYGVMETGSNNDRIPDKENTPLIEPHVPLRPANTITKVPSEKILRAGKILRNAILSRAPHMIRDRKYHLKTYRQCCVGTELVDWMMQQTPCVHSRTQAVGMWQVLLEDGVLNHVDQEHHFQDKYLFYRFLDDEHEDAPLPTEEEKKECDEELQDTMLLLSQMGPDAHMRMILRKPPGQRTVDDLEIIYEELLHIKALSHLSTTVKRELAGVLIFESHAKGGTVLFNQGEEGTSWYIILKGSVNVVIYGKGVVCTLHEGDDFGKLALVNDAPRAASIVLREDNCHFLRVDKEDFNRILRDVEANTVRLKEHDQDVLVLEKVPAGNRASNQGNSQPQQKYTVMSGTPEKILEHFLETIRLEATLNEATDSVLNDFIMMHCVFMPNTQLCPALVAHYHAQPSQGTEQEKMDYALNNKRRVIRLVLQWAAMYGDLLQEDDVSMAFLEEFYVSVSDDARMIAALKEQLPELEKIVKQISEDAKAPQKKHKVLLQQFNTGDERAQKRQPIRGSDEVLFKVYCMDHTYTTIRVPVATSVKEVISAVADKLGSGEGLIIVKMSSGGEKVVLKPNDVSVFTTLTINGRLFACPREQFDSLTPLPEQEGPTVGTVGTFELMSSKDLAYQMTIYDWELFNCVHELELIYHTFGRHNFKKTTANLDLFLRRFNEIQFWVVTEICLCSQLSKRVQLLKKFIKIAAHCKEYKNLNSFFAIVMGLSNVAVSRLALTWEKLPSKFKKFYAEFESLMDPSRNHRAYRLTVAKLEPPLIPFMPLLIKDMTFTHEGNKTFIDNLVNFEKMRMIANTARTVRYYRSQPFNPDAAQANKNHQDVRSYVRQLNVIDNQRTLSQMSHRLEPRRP
Test [4] has the same target. The test is described as follows: Confirmatory qHTS for antagonist of cAMP-regulated guanine nucleotide exchange factor 4 (EPAC2) (AID 1645885). Further: nearly all actives have a fitted effect of over 25% in size. Further: potency means the concentration at half of the fitted maximal effect. On activity change, negative = inhibition: on the % scale 0 is the no-effect control and ±100 the full control effect.
The target of test [5] is Rap guanine nucleotide exchange factor 3 (Homo sapiens) (UniProt O95398). Description: Counterscreen qHTS for antagonist of cAMP-regulated guanine nucleotide exchange factor 3 (EPAC1) (AID 1645888). Further: % of control where 0% means no effect. Put shortly: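 Measured: fluorescence of BODIPY-GDP bound to Rap1B, which falls as exchange proceeds. Conditions include 50 uM competing GDP, 5 and 30 min reads, and a later cAMP challenge for antagonist detection.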

Results filed as inconclusive are left out. Unmarked numbers belong to inactive results. The source made the active and inactive calls. The call rests on the fitted dose curve; in most records, active means well fitted curve in the direction sought with a large enough effect; inconclusive means small, poorly fitted or top-dose-only effect, or another doubt; inactive means no such curve, though single readings can be large; an effect the other way counts as inactive or inconclusive.

As to `Clc1ccc2nc(C3CCCCC3)c(CC3CCCCC3)n2c1`, the Potency result in test [1], in test [2] and in test [4] was “inactive” in each case. For the same molecule, in test [3], the activation was -3.07% [at 17.1 µM, percent relative to cAMP agonist control]. For the same molecule, the activity change, negative = inhibition in test [5] is -0.327% [at 30.8 µM].
For `O=C(Cc1ccccc1Cl)Nc1ccc(S(=O)(=O)Nc2nccs2)cc1`, the Potency entry in test [1], in test [2], in test [3], in test [4] and in test [5] was “inactive” each time.
In the case of `CC1(C)OCC(C2CC(c3ccccc3)NS(=O)(=O)O2)O1` (stereo not given), the Potency result in test [1], in test [2], in test [3], in test [4] and in test [5] was “inactive” in each case.
As to `Cc1ccc2c(c1)C(c1ccccc1)CC(=O)O2` (stereo not given), the Potency entry in test [1], in test [2], in test [3] and in test [5] was “inactive” in each case. Besides, the Potency in test [4] was 37.9 µM (active).
For the molecule `CCOC(=O)N1CCN(c2ccc(S(=O)(=O)N(Cc3ccccc3)Cc3ccccc3)cn2)CC1`, the Potency entry in test [1], in test [2], in test [3], in test [4] and in test [5] was “inactive” in each case.
`Fc1ccc(-c2noc3ncnc(N4CCN(c5ccccc5)CC4)c23)cc1`: the Potency result in test [1], in test [2], in test [3], in test [4] and in test [5] was “inactive” each time.
On to `Clc1ccc(CSc2nncn3c2cc2occc23)cc1`, for which the Potency in test [1] is 75.7 µM (active). The Potency result in test [2], in test [3], in test [4] and in test [5] was “inactive” each time.
With `CC1CCc2[nH]c3ccc(C(=O)N(C)CC(=O)Nc4ccccc4Br)cc3c2C1` (stereo not given), the Potency result in test [1], in test [2], in test [3], in test [4] and in test [5] was “inactive” each time.
As for `COC(=O)c1ccc2nc(-c3ccccc3)c(Cc3ccc(C)cc3)n2c1`, the Potency entry in test [1], in test [2], in test [3], in test [4] and in test [5] was “inactive” throughout.
For `CCOc1ccc(CN2C(=O)c3ccccc3Sc3ccc(C(=O)NCc4ccc5c(c4)OCO5)cc32)cc1`, the Potency result in test [1], in test [2], in test [3] and in test [5] was “inactive” throughout. In test [4], the outcome is “inactive [at 12.7 µM]”.
As to `Cc1ccc2oc(=O)c3cnn(CC(=O)NCCCOC(C)C)c3c2c1`, the Potency result in test [1], in test [2], in test [3], in test [4] and in test [5] was “inactive” in each case.
For the molecule `CNc1ccc(/C=C(\C#N)C(=O)Nc2ccccn2)cc1[N+](=O)[O-]`, the Potency result in test [1], in test [2] and in test [4] was “inactive” in each case. In addition, the activation in test [3] is 0.449% [at 17.1 µM, percent relative to cAMP agonist control]. Further, the activity change, negative = inhibition in test [5] was -23.3% [at 30.8 µM].
On to `CC[C@H]1C(c2ccc(F)cc2)=NN(c2ccccc2)[C@@H]1CO`, for which the Potency entry in test [1], in test [2] and in test [4] was “inactive” throughout. Also, in test [3], the activation is 4.16% [at 17.1 µM, percent relative to cAMP agonist control]. In addition, the activity change, negative = inhibition in test [5] is -6.73% [at 30.8 µM].
For `CCOC(=O)C1CCCCN1C(=O)c1oc2c(Cl)cc(C)cc2c1C` (stereo not given), the Potency entry in test [1], in test [2], in test [3], in test [4] and in test [5] was “inactive” each time.
With `CC(C)(CNC(=O)Cc1ccc(NS(=O)(=O)c2cccc(C(F)(F)F)c2)cc1)N1CCOCC1`, the Potency entry in test [1], in test [2] and in test [4] was “inactive” in each case. Besides, the activation in test [3] is 1.17% [at 17.1 µM, percent relative to cAMP agonist control]. Moreover, the activity change, negative = inhibition in test [5] was 10.3% [at 30.8 µM].
In the case of `OC[C@H]1O[C@H](OCCc2ccc(O)cc2)[C@H](O)[C@@H](O)[C@@H]1O`, the Potency result in test [1], in test [2], in test [3], in test [4] and in test [5] was “inactive” throughout.
In the case of `CCN(CC(=O)Nc1ccccc1C(F)(F)F)C(=O)c1cc2c(s1)CCCCC2`, the Potency entry in test [1], in test [2], in test [3], in test [4] and in test [5] was “inactive” throughout.
Regarding `COc1ccc(N2CCN(S(=O)(=O)c3cc4c(cc3C)NC(=O)CO4)CC2)cc1`, the Potency result in test [1], in test [2], in test [3], in test [4] and in test [5] was “inactive” throughout.
Consider `CN(CCC#N)C(=O)COC(=O)c1c2c(nc3ccccc13)/C(=C/c1ccco1)CC2`, for which the Potency in test [1] was 3.55 µM (active). For the same molecule, the Potency entry in test [2] and in test [4] was “inactive” each time. For the same molecule, the activation in test [3] is -0.614% [at 17.1 µM, percent relative to cAMP agonist control]. In test [5], the activity change, negative = inhibition was -6.16% [at 30.8 µM].
Turning to `O=C(COC(=O)c1nc(Cl)ccc1Cl)c1ccccc1Cl`, the Potency result in test [1], in test [2], in test [3], in test [4] and in test [5] was “inactive” each time.
With `O=C1C=C(N2CCCCC2)c2ccccc2C1=O`, the Potency in test [1] is 25.1 µM (active). The Potency entry in test [2] and in test [4] was “inactive” in each case. In addition, the activation in test [3] is 2.92% [at 17.1 µM, percent relative to cAMP agonist control]. For the same molecule, in test [5], the activity change, negative = inhibition was -3.66% [at 30.8 µM].
In the case of `COc1cc(Nc2cc(C)nc3ncnn23)cc(OC)c1`, the Potency result in test [1], in test [2], in test [3], in test [4] and in test [5] was “inactive” each time.
For the molecule `COc1ccc(-c2cc(C(F)F)n3ncc(C(=O)N4CCc5ccccc54)c3n2)cc1`, the Potency result in test [1], in test [2], in test [3], in test [4] and in test [5] was “inactive” throughout.
